PubChem BioAssay (NCI)
Where “and” joins values, the source holds several entries; their conditions need not be identical. Equal values may be shown once. About 79,000 compounds went through this panel and 15% of them were active in at least one assay; those are over-represented in the sample as a whole. Cut-off read from the data, not from the text of the source: active = growth inhibition above about 70%; inactive = the rest.

How the values were obtained:
[1] = NCI Yeast Anticancer Drug Screen. Data for the rad50 strain (AID 155);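 note: 0% = growth of vehicle-only cultures of the same strain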; conditions: S. cerevisiae rad50 strain growth inhibition; at 50.0 µM; active compounds read high
How it was run: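 Relative growth inhibition (compound vs vehicle) was measured in yeast with a defined repair-gene alteration.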

[2] = NCI Yeast Anticancer Drug Screen. Data for the mec2-1 strain (AID 157); conditions: S. cerevisiae mec2-1 strain, at 50.0 µM, active compounds read high
How it was run: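 Growth inhibition is read against vehicle-treated controls after compound exposure of the mec2-1 yeast strain, which is defective in DNA damage repair or cell cycle control.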

[3] = NCI Yeast Anticancer Drug Screen. Data for the sgs1 mgt1 strain (AID 161);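 note: 0% = growth of cultures given vehicle only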; conditions: S. cerevisiae sgs1 mgt1 strain, at 50.0 µM, active compounds read high
How it was run: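 Percent growth inhibition was derived by comparing compound-exposed mutant yeast with vehicle-exposed cultures. The strain carries alterations in DNA damage repair.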

[4] = NCI Yeast Anticancer Drug Screen. Data for the cln2 rad14 strain (AID 165);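 note: 0% = growth equal to vehicle treated cultures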; conditions: S. cerevisiae cln2 rad14 strain, at 50.0 µM, active compounds read high
How it was run: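 Growth inhibition, relative to vehicle-treated controls, is the read-out. The test organism is a yeast strain with defined genetic alterations, cln2 rad14.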

[5] = NCI Yeast Anticancer Drug Screen. Data for the bub3 strain (AID 167); conditions: S. cerevisiae bub3 mutant strain, at 50.0 µM, active compounds read high
How it was run: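 Screening used yeast with an engineered genetic alteration affecting cell cycle control. Compound-exposed cultures were compared with vehicle cultures, and reduced growth was taken as inhibition.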

[6] = NCI Yeast Anticancer Drug Screen. Data for the mlh1 rad18 strain (AID 175); conditions: S. cerevisiae mlh1 rad18 strain growth inhibition; at 50.0 µM; active compounds read high
How it was run: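 Cells of a genetically altered yeast strain, deficient in DNA damage repair, were treated with compound. Their growth was then compared with that of vehicle-treated cultures to give inhibition.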

Measured: growth inhibition

COc1ccc2c3c1OC1C(C)(O)C(O)CC4C(C2)N(C)CCC341 (centres undefined)
inactive: [1] -3.55% | [2] -4.95% | [3] -16.2% | [4] 9.3% | [5] 4.4% | [6] 14.1%

CCOP(=O)(Oc1ccc([N+](=O)[O-])cc1)c1cccc(Br)c1 (centres undefined)
inactive: [1] 41.5% | [2] 19.5% | [3] 54% | [4] 41.3% | [5] 38.5% | [6] 25%

O=P(Oc1ccccc1)(Oc1ccccc1)C(O)C(Cl)(Cl)Cl (centres undefined)
inactive: [1] 7.55% | [2] -2.55% | [3] -0.3% | [4] 6.5% | [5] 4% | [6] 5.45%

CCOC(=O)NP(=O)(Nc1ccccc1)Nc1ccccc1
inactive: [1] 21.2% | [2] -8.05% | [3] -3.5% | [4] 5.7% | [5] -5.1% | [6] -5%

CC(C)[C@](O)(C(=O)OCC1=CC[N+]2([O-])CC[C@@H](O)[C@@H]12)[C@H](C)O (some centres undefined)
inactive: [1] -10.2% | [2] -46.3% | [3] 4.35% | [4] -0.85% | [5] -26.2% | [6] -10.2%

NNc1cccc2c1CCC(N)C2 (centres undefined)
inactive: [1] -0.35% | [2] 21.7% | [3] 6.35% | [4] -11.4% | [5] 5% | [6] 9.65%

CN1CCN(C(=O)Cc2c[nH]c3ccccc23)CC1
inactive: [1] -1.25% | [2] 11.8% | [3] 2.9% | [4] -20.3% | [5] 9.35% | [6] 15.7%

NC(Cc1cc([N+](=O)[O-])ccc1CN(CCCl)CCCl)C(=O)O (centres undefined)
inactive: [1] 41.5% | [2] 29.8% | [3] 42% | [4] 19.5% | [5] 40.1% | [6] 39.6%

CC1CCC2N(C1)CC1C3(O)CC45OC6(O)C(O)CCC4(C)C6CCC5C3(O)CC(O)C1(O)C2(C)O (centres undefined)
inactive: [1] -19.9% and -2.1% | [2] -17.9% and -31.1% | [3] -2.9% and -17.4% | [4] -21.6% and 9.15% | [5] -31.2% and -0.4% | [6] 6.5% and -15.3%

NC(=O)C(F)(F)Cl
inactive: [1] 12.8% | [2] 7.1% | [3] -20.4% | [4] 12.3% | [5] -28.8% | [6] -19.2%

C[N+](C)(C)NP(=O)(N[N+](C)(C)C)c1ccccc1
inactive: [1] 3.2% | [2] -8.15% | [3] -19.3% | [4] 11.6% | [5] 1.95% | [6] -11.1%

Cn1c(O)c(C(=O)NC2CCCCC2)c(=O)n(C)c1=S
inactive: [1] -6.1% | [2] 12.2% | [3] 18.9% | [4] 27.6% | [5] 8.5% | [6] 13.1%

CC1=CC=NC(Cl)(Cl)N1
inactive: [1] 19.4% | [2] -9.6% | [3] -15.7% | [4] 13.6% | [5] -1.35% | [6] 20.4%

CC(Cl)CC(=O)OCC1CCCN2CCCCC12 (centres undefined)
inactive: [1] 55.1% | [2] 33.3% | [3] 23.6% | [4] 41.8% | [5] 45.4% | [6] 39.5%

O=C(Nc1cc(S(=O)(=O)F)ccc1Cl)Oc1ccc([N+](=O)[O-])cc1
inactive: [1] 17.4% | [2] 53.2% | [3] 38.3% | [4] 11.3% | [5] 20.1% | [6] 32.5%

N#CS.[Cr+3].[NH-]CC[NH-].[NH-]CC[NH-].[NH-]CC[NH-]
inactive: [1] 14.8% | [2] -0.5% | [3] 10.2% | [4] 12.8% | [5] -2.75% | [6] 5.05%

CN(C)CCN(C)C.[C-]#[O+].[C-]#[O+].[C-]#[O+].[C-]#[O+].[W+2]
inactive: [1] -13% | [2] -4.65% | [3] -7.5% | [4] -51.1% | [5] 2.1% | [6] 0.05%

[O-][n+]1c2ccccc2nn1-c1ccc(N(CCCl)CCCl)cc1
inactive: [1] 7.2% | [2] 0.35% | [3] -2.05% | [4] -6.95% | [5] -16.9% | [6] -22.1%

COP(=O)(O)NC(C)=O
inactive: [1] 13.7% | [2] -23.9% | [3] 8.85% | [4] -64.5% | [5] 9.45% | [6] -8.4%
